The values that follow come from PubChem BioAssay (NCATS).

SMILES strings stand for the structures. Results filed as inconclusive are left out. Entries that show only a call come without a potency. The source made the active and inactive calls. Calls follow the shape of the dose curve; as a rule, active = well fitted inhibition curve with a large enough effect; inconclusive = small, poorly fitted or top-dose-only effect; inactive = no such curve, though single readings can be large or run the other way.
Potency is read from the fitted curve at half-maximal effect.

The experiment can be described thus: qHTS for Inhibitors of the Aldehyde Dehydrogenase Family (ALDH1A2, ALDH1A3, ALDH2, ALDH3A1) (AID 2061307). Also: nearly all actives have a fitted effect of over 50% in size. As to potency: test system not described further here. To be noted: ALDH inhibition qHTS; series mostly up to 50.3 µM. For orientation: Quantitative high-throughput screening tests each substance at several concentrations.
As to `CNc1sc(-c2cccc3ccccc23)nc1C#N`, the Potency result is “inactive”.

Take `Cc1cccc(NC(=O)N2CC(Oc3ccc(-c4nc(C)no4)cc3)C2)c1`: the Potency is 3.24 µM (active).

For the compound `CN(C)CCCNc1cc(O)c2ncccc2c1`, the Potency entry is “inactive”.

As for `Cc1nnc2ccc(N3CCC(NC(=O)c4cccc(C(F)(F)F)c4)CC3)nn12`, the Potency result is “inactive”.

As to `CCc1ccc(-n2c(=O)c3cccnc3n2CC(=O)N(CC)c2cccc(C)c2)cc1`, the Potency entry was “inactive”.

In the case of `O=C(NCCc1nc2ccccc2n1CCCc1ccccc1)C1CCCCC1`, the Potency entry is “inactive”.

As for `O=C(CSc1nc2ncccc2o1)Nc1ccc(Cl)cc1F`, the Potency result was “inactive”.

Consider `N#CNC(=O)c1ccc(-n2cccc2/C=C2\NC(=O)N(CC(=O)Nc3ccc(F)cc3)C2=O)cc1`, for which the Potency was 4 µM (active).

With `Cc1ccc(OCCn2c(CCNC(=O)c3ccccc3N)nc3ccccc32)cc1`, the Potency is 1.13 µM (active).

In the case of `CCOC(=O)Cn1c(=O)oc2cc(S(=O)(=O)N3CCN(c4ccc(Cl)cc4)CC3)ccc21`, the Potency entry was “inactive”.

As to `Cc1cccc2c1NC(=O)/C2=C/c1cc(Cl)c(O)c(Cl)c1`, the Potency was 4 µM (active).

`CCc1ccc(-c2nn3c(C)nnc3s2)cc1NC(=O)c1ccc(-c2cccc(Cl)c2)o1`: the Potency was 25.1 µM (active).

For the compound `CC(=O)C1CCC2(C)C3=C(CCC12C)C1(C)CCC(=O)C(C)(C)C1CC3` (stereo not given), the Potency result was “inactive”.

In the case of `CC(=O)Nc1sc2c(c1-c1ccco1)CCNC2`, the Potency entry is “inactive”.

Take `CN(Cc1ccc(-c2ccc(C#N)cc2)o1)c1ccc(N2CCN(C(=O)OC(C)(C)C)CC2)cc1`: the Potency is 1.79 µM (active).

On to `CC(C)(O)c1ccccc1CC[C@H](SCC1(CC(=O)O)CC1)c1cccc(/C=C/c2ccc3ccc(Cl)cc3n2)c1`, for which the Potency is 10.1 µM (active).

For `Cc1ccc(NC(=O)CSc2nc3ccccc3nc2N2CCOCC2)cc1`, the Potency was 25.1 µM (active).

Turning to `C[C@@H](O)c1ccc(-c2ccc3ncnc(NCc4cccs4)c3c2)o1`, the Potency entry is “inactive”.

On to `CCn1cnc2c(Nc3ccc(CC(=O)N=C(N)N)cc3)nc(C#N)nc21`, for which the Potency result is “inactive”.

For `CC(=O)c1ccc(NC(=O)c2cc(S(=O)(=O)N3CCOCC3)ccc2C)cc1`, the Potency entry was “inactive”.

For `Nc1ccccc1C(=O)NCc1ccco1`, the Potency result was “inactive”.

`Cc1ccc(NS(=O)(=O)c2cc3c(cc2-c2ccco2)NC(=O)CO3)cc1C`: the Potency result is “inactive”.

In the case of `Cc1ccnc(NC(=S)N2CCN(c3ccc(Cl)cc3Cl)CC2)c1`, the Potency result was “inactive”.

In the case of `O=C(NCc1ccccc1)c1csc(N2CCN(c3ccc(Cl)cc3)CC2)n1`, the Potency is 2.82 µM (active).

For `Cc1ccnc(NC(=S)N2CCNCC2)c1`, the Potency entry is “inactive”.

Take `O=C(NCc1ccc2c(c1)OCO2)c1csc(N2CCN(c3ccc(F)cc3)CC2)n1`: the Potency is 0.708 µM (active).

As to `CCOC(=O)c1ccc(-c2ccc3ncnc(NCc4ccc(C)o4)c3c2)o1`, the Potency result was “inactive”.

On to `Cc1cc(N(C)S(=O)(=O)c2ccc(NC(=O)Cc3ccc(Cl)c(Cl)c3)cc2)no1`, for which the Potency was 25.2 µM (active).

In the case of `COC(=O)c1ccnc(NCc2ccc(O)c3ncccc23)c1`, the Potency was 11.3 µM (active).

In the case of `O=C(Nc1cccc(Cc2ccccc2)c1)c1ccc(-c2cccc([N+](=O)[O-])c2)o1`, the Potency is 25.2 µM (active).

`CC(=O)Nc1sc2c(c1-c1ccc(N(C)C)cc1)CCNC2`: the Potency was 14.2 µM (active).

As to `O=C(Nc1cccc(Br)c1)c1cc(-c2ccc3c(c2)OCCO3)on1`, the Potency entry was “inactive”.

For `COc1ccc(C2Nc3ccc(Cl)cc3C(=O)N2Cc2ccccc2)cc1COc1ccc(NC(C)=O)cc1` (stereo not given), the Potency is 3.57 µM (active).

As for `COc1ccc(NC(=O)c2cccnc2)cc1S(=O)(=O)Nc1ccc(Br)cc1`, the Potency result was “inactive”.

In the case of `C#CCOc1ccc(-c2no[n+]([O-])c2C#N)cc1`, the Potency was 11.3 µM (active).

On to `O=C(N/N=C/c1ccc(Sc2ccccn2)o1)c1ccccc1`, for which the Potency is 5.65 µM (active).

Turning to `CC(=O)Nc1sc2c(c1-c1ccc(N3CCN(C)CC3)cc1)CCNC2`, the Potency entry is “inactive”.

In the case of `CCc1nnc2sc(-c3ccc(C)c(NC(=O)c4ccc(-c5cccc(Cl)c5)o4)c3)nn12`, the Potency was 12.6 µM (active).

On to `O=C(NCC(=O)N1CCC(c2ccccc2)CC1)c1cccc(-c2ccc(C(F)(F)F)cc2)c1`, for which the Potency result was “inactive”.

Regarding `COc1ccc(C2=NS(=O)(=O)N(C)C(C(=O)Nc3ccc(OC(F)(F)F)cc3)=C2)cc1`, the Potency is 7.94 µM (active).
